Assay results: PubChem BioAssay
Calls of active or inactive are those of the source.

Legend:
[1] = test system: PRMT1 (protein arginine N-methyltransferase 1); assay: small molecules binding arginine methyltransferase PRMT1 – biochemical, small-molecule microarray, 635 nm fluorescence, primary screen (AID 1088); settings: higher = more signal;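 further: binding of Prmt1 protein to compounds spotted on small-molecule microarray slides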
[2] = growth effects on S. cerevisiae YJM789 – YJM789 clinical isolate, OD600, 24 h, basal, primary screen (AID 1089); settings: higher = more signal, called active from +8 up or from −8 down;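 further: growth of clinical yeast isolate S. cerevisiae YJM 789 seeded 1000 cells per well; test concentration not given here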
[3] = S. pombe growth modifiers, basal conditions – strain 972, OD600, 24 h, no modulator, primary screen (AID 1090);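 further: basal condition with compound alone and no growth modifier present; test concentration not given here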; settings: S. pombe 972 growth, higher = more signal, called active from +8 up or from −8 down
[4] = budding yeast growth modifiers under rapamycin – strain BY4716, OD600, 96 h, primary screen (AID 1091); further: test concentration not given here; settings: S. cerevisiae BY4716 + rapamycin, higher = more signal, called active from +8 up or from −8 down
[5] = target: Torsin-1A-interacting protein 2 (Homo sapiens) (UniProt Q8NFQ8); assay: small molecules binding lysate-expressed LULL1 – cell lysate, human LULL1 lysate, 635/667 nm fluorescence, primary screen (AID 1092); settings: small-molecule microarray, hLULL1 lysate binding, 635 nm fluorescence; higher = more signal;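 further: probe is lysate of COS7 cells overexpressing human LULL1; score merges per-feature 667 nm fluorescence with signal-to-noise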
Chain of Torsin-1A-interacting protein 2 (Homo sapiens) (Q8NFQ8 whole entry, looked up): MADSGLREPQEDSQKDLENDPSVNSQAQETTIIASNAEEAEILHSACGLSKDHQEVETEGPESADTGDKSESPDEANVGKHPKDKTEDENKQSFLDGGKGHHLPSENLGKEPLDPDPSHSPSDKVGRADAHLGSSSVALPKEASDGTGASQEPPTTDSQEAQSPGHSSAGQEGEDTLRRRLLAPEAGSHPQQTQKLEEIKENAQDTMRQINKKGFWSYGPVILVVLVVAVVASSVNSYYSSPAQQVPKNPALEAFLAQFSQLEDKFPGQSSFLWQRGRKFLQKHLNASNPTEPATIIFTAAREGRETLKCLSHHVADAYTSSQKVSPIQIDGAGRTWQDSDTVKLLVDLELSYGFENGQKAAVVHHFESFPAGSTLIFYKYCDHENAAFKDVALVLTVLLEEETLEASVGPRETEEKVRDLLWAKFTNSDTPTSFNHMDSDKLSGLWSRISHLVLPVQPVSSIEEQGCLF

[6] = optical density change of DRC41 E. coli – strain DRC41, OD650, 24 h, E. coli filamentation project, primary screen (AID 1093);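 further: MC1000 strain lacking acrAB efflux and sulA so SOS filamentation is blocked; test concentration not given here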; settings: E. coli DRC41 growth, higher = more signal, called active from +8 up or from −8 down
[7] = probe aLefty2 binding to arrayed compounds – biochemical, biotinylated probe, 635/667 nm fluorescence, primary screen (AID 1094); settings: small-molecule microarray, higher = more signal;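 further: score merges spot fluorescence near 667 nm with spot signal-to-noise ratio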
[8] = test system: Noggin (protein binding on small-molecule microarray); assay: small molecules binding Noggin protein – biochemical, 635/667 nm fluorescence, primary screen (AID 1095); settings: 635 nm fluorescence, higher = more signal;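 further: score merges 667 nm feature fluorescence with signal to noise over triplicate slides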
[9] = target: Neurogenic locus notch homolog protein 3 (Homo sapiens) (UniProt Q9UM47); assay: small molecules binding NOTCH3 protein – biochemical, 635/667 nm fluorescence, primary screen (AID 1096); settings: small-molecule microarray, 635 nm fluorescence, higher = more signal
Chain of Neurogenic locus notch homolog protein 3 (Homo sapiens) (Q9UM47 whole entry, looked up): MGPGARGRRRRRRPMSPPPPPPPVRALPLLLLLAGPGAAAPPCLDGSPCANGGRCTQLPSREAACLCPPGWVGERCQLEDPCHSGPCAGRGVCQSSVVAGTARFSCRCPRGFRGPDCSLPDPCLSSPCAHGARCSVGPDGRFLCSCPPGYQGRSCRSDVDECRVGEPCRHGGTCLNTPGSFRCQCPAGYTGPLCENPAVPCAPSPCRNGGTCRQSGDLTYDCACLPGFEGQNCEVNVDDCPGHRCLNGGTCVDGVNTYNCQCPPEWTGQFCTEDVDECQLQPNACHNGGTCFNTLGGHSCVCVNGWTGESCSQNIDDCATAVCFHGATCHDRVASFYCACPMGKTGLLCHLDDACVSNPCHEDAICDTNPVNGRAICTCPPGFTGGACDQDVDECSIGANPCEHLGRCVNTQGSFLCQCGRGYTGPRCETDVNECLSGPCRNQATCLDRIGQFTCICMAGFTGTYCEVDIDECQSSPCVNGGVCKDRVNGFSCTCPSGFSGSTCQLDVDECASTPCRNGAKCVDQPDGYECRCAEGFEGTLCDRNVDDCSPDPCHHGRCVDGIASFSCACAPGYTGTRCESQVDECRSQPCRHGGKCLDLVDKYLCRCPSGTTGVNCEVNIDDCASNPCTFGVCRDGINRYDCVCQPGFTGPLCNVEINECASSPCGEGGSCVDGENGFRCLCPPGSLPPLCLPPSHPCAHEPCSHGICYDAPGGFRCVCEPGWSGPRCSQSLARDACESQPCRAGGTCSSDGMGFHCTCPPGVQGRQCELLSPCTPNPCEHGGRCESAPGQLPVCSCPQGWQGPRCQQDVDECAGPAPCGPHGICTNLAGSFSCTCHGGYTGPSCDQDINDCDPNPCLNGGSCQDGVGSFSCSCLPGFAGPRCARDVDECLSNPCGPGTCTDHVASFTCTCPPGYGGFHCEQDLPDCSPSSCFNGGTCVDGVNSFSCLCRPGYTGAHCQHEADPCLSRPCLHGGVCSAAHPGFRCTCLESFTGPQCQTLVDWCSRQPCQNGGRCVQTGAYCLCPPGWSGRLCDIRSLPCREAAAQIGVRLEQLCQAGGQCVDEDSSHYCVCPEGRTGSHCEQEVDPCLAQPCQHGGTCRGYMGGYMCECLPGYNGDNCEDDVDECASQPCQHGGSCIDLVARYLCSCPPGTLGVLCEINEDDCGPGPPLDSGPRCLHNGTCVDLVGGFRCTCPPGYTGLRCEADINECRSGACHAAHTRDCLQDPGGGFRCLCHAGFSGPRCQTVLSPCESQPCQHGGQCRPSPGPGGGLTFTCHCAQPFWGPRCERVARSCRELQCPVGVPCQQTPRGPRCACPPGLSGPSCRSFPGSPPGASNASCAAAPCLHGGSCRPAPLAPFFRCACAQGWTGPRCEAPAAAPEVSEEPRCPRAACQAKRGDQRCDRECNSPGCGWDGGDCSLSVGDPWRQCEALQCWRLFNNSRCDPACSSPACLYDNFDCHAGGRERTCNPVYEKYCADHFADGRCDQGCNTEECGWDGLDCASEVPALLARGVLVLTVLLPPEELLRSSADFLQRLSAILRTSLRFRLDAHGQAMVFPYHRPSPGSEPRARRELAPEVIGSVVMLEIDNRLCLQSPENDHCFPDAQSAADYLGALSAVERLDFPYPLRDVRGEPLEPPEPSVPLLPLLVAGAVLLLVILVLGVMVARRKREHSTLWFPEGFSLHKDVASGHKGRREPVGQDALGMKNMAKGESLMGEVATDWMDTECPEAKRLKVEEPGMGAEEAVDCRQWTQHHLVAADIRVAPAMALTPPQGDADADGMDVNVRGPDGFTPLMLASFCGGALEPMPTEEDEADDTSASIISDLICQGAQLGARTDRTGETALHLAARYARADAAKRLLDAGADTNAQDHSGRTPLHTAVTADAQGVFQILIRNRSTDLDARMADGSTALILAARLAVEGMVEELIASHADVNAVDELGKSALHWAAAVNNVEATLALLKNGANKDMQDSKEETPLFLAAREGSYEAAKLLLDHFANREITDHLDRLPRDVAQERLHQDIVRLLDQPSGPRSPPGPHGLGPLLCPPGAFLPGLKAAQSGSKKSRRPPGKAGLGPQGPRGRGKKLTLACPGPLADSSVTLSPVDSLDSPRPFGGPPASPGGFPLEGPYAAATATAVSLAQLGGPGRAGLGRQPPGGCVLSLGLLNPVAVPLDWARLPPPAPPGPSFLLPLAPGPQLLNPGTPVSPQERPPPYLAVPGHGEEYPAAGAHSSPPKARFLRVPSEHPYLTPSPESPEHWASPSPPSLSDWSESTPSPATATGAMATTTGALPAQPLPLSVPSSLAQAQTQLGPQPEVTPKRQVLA

[10] = probe aEGFR binding to arrayed compounds – biochemical, biotinylated probe, 635/667 nm fluorescence, primary screen (AID 1097); settings: small-molecule microarray, higher = more signal;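 further: probe is a biotinylated anti-EGFR antibody binding compounds printed on slides; score combines fluorescence near 667 nm and signal to noise of each spot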
[11] = test system: Plasmodium falciparum Sir2 (PF13_0152, Sir2A); assay: Plasmodium falciparum Sir2A binding compounds – biochemical, small-molecule microarray, 635 nm fluorescence, primary screen (AID 1098); settings: fluorescence 635 nm, higher = more signal;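 further: score merges spot fluorescence intensity with its signal-to-noise ratio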
[12] = probe aDKK1 binding to arrayed compounds – biochemical, biotinylated probe, 635/667 nm fluorescence, primary screen (AID 1099); settings: small-molecule microarray, higher = more signal;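 further: score merges 667nm spot fluorescence with signal to noise across triplicate slides; reference of the scale not given here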
[13] = probe aCHRDL2 binding to arrayed compounds – biochemical, biotinylated probe, 635/667 nm fluorescence, primary screen (AID 1100); settings: small-molecule microarray, higher = more signal
[14] = change in splice reporter luminescence, either direction, cell-based, HEK293, spliceosome inhibition project, primary screen (AID 1101); settings: HEK293 splicing luciferase reporter, 24 h, higher = more signal, called active from +8 up or from −8 down;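 further: HEK293 cells carrying a splicing-competent luciferase reporter gene; test concentration not given here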
[15] = target: Fibroblast growth factor 10 (Homo sapiens) (UniProt O15520); assay: compounds binding fibroblast growth factor 10 – biochemical, small-molecule microarray, 635 nm fluorescence, primary screen (AID 1102); settings: FGF10 binding, fluorescence 635 nm, higher = more signal
Chain of Fibroblast growth factor 10 (Homo sapiens) (O15520 whole entry, looked up): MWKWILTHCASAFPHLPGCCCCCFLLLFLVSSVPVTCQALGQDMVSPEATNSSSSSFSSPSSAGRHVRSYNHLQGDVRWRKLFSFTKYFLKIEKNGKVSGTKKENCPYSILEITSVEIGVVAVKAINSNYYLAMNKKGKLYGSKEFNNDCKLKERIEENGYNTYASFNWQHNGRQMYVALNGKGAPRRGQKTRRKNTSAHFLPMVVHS

[16] = test system: glycogen synthase kinase-3 (GSK3A per assay name; protocol says GSK3B); assay: compounds binding glycogen synthase kinase-3 – biochemical, small-molecule microarray, 635 nm fluorescence, GSK3A, primary screen (AID 1103); settings: fluorescence 635 nm, higher = more signal; further: the record names both GSK3A and GSK3B
[17] = target: Epidermal growth factor receptor (Homo sapiens) (UniProt P00533); assay: compounds binding epidermal growth factor receptor – biochemical, small-molecule microarray, 635 nm fluorescence, primary screen (AID 1104); settings: EGFR binding, higher = more signal;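 further: score merges 667 nm emission intensity with spot signal to noise over triplicate slides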
Chain of Epidermal growth factor receptor (Homo sapiens) (P00533 whole entry, looked up): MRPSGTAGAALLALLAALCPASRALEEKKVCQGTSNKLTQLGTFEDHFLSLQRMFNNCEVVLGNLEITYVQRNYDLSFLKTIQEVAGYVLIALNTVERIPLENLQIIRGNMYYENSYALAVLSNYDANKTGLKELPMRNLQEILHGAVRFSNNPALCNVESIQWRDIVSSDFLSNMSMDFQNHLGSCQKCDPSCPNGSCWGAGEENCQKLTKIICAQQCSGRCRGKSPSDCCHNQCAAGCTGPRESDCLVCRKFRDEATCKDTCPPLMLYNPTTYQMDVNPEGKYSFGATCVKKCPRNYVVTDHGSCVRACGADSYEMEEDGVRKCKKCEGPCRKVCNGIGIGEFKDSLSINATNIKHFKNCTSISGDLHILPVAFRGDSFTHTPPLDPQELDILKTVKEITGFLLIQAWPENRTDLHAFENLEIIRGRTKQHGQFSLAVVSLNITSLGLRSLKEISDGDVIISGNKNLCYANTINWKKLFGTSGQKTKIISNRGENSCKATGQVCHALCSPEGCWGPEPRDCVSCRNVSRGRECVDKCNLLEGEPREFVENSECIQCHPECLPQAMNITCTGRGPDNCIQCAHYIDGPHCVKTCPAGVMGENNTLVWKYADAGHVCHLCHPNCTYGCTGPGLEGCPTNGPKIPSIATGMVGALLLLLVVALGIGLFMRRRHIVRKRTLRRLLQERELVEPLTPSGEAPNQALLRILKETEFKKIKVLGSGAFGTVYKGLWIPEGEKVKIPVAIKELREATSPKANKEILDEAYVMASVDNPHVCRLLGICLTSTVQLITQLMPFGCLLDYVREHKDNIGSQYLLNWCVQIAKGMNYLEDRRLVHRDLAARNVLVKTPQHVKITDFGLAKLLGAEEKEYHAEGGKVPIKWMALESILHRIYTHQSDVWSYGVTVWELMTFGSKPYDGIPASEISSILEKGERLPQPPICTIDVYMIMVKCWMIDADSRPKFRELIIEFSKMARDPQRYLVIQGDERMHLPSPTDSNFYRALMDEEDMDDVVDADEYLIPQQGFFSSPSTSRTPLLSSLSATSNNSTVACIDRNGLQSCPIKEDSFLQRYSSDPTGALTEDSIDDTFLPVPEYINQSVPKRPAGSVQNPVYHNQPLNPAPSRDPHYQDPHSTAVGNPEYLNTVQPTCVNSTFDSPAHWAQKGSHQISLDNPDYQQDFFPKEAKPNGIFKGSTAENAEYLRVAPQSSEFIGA

[18] = target: Follistatin-related protein 3 (Homo sapiens) (UniProt O95633); assay: compounds binding follistatin-related protein 3 – biochemical, small-molecule microarray, 635 nm fluorescence, primary screen (AID 1105); settings: FSTL3 binding, higher = more signal;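 further: score merges emission near 667 nm and signal to noise per printed spot across three slides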
Chain of Follistatin-related protein 3 (Homo sapiens) (O95633 whole entry, looked up): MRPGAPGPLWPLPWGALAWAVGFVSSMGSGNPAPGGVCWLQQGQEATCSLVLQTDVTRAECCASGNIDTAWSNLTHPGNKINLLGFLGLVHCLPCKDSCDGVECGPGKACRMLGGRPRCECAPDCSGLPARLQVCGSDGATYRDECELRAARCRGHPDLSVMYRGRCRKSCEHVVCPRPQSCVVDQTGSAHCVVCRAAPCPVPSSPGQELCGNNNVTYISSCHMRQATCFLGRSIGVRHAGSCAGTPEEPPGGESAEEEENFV

[19] = target: Dickkopf-related protein 1 (Homo sapiens) (UniProt O94907); assay: small molecules binding DKK1 protein – biochemical, small-molecule microarray, 635 nm fluorescence scan, primary screen (AID 1106); settings: higher = more signal;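 further: score merges emission near 667 nm with signal to noise over three replicate slides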
Chain of Dickkopf-related protein 1 (Homo sapiens) (O94907 whole entry, looked up): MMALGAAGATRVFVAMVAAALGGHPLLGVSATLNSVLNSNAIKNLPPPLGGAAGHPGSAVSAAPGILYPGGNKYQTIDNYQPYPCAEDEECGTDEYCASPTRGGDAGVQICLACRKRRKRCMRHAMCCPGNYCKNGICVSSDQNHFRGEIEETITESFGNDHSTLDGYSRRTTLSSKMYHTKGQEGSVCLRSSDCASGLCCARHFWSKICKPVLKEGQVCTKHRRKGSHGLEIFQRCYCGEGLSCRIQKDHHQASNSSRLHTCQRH

[20] = test system: Inhibin beta A chain (activin A); assay: small molecules binding activin A – biochemical, small-molecule microarray, 635 nm fluorescence scan, primary screen (AID 1107); settings: INHBA, higher = more signal;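 further: mouse activin A protein probed at 4.33 µg/mL on printed slides; score merges bound-protein fluorescence near 667 nm with spot signal-to-noise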

| SMILES | composite z-score [1] | z-score [2] | z-score [3] | z-score [4] | composite z-score [5] | z-score [6] | composite z-score [7] | composite z-score [8] | composite z-score [9] | composite z-score [10] | composite z-score [11] | composite z-score [12] | composite z-score [13] | z-score [14] | composite z-score [15] | composite z-score [16] | composite z-score [17] | composite z-score [18] | composite z-score [19] | composite z-score [20] |
| --- | --- | --- | --- | --- | --- | --- | --- | --- | --- | --- | --- | --- | --- | --- | --- | --- | --- | --- | --- | --- |
| COC(=O)CC1OC1[C@H](C)[C@@H](OC)C(C)C (stereo not given in full) | 0.12 | -0.132 (inactive) | -4.41 (inactive) | 1.24 (inactive) | -0.481 | 0.453 (inactive) | 0.121 | 0.291 | -0.556 | -0.151 | 0.505 | -0.0977 | -0.111 | 0.743 (inactive) | 0.142 | -0.792 | 0.335 | 0.0479 | 0.82 | 1.32 |
| CO[C@H]1O[C@H](CO)[C@@H](OC(=O)Nc2ccc(C#N)cc2)[C@H](OC(=O)c2cc3ccccc3[nH]2)[C@H]1OC(=O)c1cc2ccccc2[nH]1 | 1.3 | -2.49 (inactive) | -1.17 (inactive) | 0.507 (inactive) | 1.77 | 3.01 (inactive) | 0.0261 | 1.02 | 0.695 | -0.0238 | 1.19 | 0.149 | 0.19 | -0.561 (inactive) | 0.747 | 1.16 | 0.119 | 0.588 | 0.295 | 0.354 |
| COc1ccc([Si](C)(C)[C@@H]2[C@@H](CCO)O[C@]3(C(=O)N(Cc4ccc(NC(C)=O)cc4)c4ccccc43)[C@H]2C)cc1 | 1.55 | 2.99 (inactive) | 0.282 (inactive) | 34.6 (active) | 2.7 | 1.44 (inactive) | 0.0325 | 1.48 | 0.949 | 0.492 | 1.23 | -0.173 | 0.0018 | -2.27 (inactive) | 0.779 | 1.28 | 1.28 | 0.951 | -0.0026 | 0.387 |
| CC[C@@H](c1ccccc1)n1c(=O)n2n(c1=O)[C@H]1[C@H](O)[C@@H]3O[C@@H]3C(=NOCC(C)C)[C@H]1CC2 | -0.179 | 1.3 (inactive) | -0.0534 (inactive) | 1.37 (inactive) | 0.543 | 0.409 (inactive) | -0.213 | 0.288 | 0.586 | -0.0967 | 0.315 | -0.187 | -0.532 | 1.26 (inactive) | -0.0238 | 0.0344 | 0.143 | 0.227 | 0.202 | -0.0597 |
| O=C1C[C@@H](O)[C@@H](O)[C@@H]2[C@@H]3C(=O)N(c4ccc(F)cc4F)C(=O)[C@@H]3CC[C@@H]12 | 0.306 | -0.168 (inactive) | -0.413 (inactive) | -0.0694 (inactive) | 0.662 | 0.315 (inactive) | 0.0424 | 0.438 | 0.65 | -0.109 | 0.341 | -0.343 | -0.602 | 0.337 (inactive) | 0.627 | 0.169 | 0.463 | 0.447 | 0.612 | 0.199 |
